Experiments:
Assay in all cases: log2 ratio of Biotin-Ahx-Ub-VS probe labelling (fragment/DMSO); higher = less target engagement (more negative = stronger competition), active = hit call of the paper (q ≤ 0.05, log2 ratio ≤ -1)
Conditions in all cases: compound concentration: 200 uM; treatment time: 3 h
USP42 = biological target: T1, USP42 (UniProt Q9H9J4)
T1 sequence (whole entry): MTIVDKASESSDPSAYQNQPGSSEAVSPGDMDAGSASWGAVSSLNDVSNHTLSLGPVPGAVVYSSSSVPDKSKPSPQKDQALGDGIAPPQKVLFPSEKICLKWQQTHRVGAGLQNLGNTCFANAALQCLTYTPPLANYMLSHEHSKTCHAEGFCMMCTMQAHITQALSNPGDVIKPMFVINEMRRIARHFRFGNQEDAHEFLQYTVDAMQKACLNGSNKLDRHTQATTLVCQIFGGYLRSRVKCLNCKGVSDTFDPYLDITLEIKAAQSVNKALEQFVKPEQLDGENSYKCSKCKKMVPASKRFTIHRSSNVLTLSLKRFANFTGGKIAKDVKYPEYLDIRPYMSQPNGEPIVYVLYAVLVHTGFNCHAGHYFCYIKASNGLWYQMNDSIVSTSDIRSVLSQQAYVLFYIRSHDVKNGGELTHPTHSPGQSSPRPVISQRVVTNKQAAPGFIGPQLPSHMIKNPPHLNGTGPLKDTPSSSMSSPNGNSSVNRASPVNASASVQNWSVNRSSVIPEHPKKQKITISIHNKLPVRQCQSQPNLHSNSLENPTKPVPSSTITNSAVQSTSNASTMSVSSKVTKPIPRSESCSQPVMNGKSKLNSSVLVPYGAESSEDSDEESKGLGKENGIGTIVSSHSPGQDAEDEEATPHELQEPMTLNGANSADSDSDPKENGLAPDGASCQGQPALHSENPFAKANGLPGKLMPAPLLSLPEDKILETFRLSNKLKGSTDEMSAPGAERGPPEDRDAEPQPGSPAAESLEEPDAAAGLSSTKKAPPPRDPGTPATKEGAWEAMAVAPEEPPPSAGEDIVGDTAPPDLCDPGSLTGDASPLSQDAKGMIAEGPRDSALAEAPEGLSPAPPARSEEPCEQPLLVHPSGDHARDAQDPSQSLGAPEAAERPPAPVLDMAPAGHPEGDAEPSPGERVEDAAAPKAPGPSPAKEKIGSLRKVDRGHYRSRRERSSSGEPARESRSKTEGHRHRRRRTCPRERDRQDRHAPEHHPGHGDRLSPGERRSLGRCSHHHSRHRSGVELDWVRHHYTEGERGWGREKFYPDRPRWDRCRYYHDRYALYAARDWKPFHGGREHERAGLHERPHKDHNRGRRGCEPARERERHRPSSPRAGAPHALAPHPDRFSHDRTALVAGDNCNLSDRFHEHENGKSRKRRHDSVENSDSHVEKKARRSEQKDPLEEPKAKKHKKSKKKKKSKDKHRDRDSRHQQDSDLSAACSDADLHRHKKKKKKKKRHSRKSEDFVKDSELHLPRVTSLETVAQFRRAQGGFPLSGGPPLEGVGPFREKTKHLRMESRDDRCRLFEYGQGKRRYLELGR
Summary of the method: (§1)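 Average log2 ratios of fragment over vehicle were obtained by unpaired t-test from global-median-normalised Spectronaut label-free quantities. Proteins with ≥2 unique peptides were included. HEK293T lysate (495 µg per sample) was treated in triplicate with fragment at 200 µM or vehicle for 3 h, then with Biotin-Ahx-Ub-VS at 0.5 µM final for 1 h, and labelled DUBs were NeutrAvidin-enriched and run by diaPASEF LC-MS/MS.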

USP46 = USP46 (UniProt P62068)
Summary of the method: as §1

USP47 = biological target: T2, USP47 (UniProt Q96K76)
T2 sequence (whole entry): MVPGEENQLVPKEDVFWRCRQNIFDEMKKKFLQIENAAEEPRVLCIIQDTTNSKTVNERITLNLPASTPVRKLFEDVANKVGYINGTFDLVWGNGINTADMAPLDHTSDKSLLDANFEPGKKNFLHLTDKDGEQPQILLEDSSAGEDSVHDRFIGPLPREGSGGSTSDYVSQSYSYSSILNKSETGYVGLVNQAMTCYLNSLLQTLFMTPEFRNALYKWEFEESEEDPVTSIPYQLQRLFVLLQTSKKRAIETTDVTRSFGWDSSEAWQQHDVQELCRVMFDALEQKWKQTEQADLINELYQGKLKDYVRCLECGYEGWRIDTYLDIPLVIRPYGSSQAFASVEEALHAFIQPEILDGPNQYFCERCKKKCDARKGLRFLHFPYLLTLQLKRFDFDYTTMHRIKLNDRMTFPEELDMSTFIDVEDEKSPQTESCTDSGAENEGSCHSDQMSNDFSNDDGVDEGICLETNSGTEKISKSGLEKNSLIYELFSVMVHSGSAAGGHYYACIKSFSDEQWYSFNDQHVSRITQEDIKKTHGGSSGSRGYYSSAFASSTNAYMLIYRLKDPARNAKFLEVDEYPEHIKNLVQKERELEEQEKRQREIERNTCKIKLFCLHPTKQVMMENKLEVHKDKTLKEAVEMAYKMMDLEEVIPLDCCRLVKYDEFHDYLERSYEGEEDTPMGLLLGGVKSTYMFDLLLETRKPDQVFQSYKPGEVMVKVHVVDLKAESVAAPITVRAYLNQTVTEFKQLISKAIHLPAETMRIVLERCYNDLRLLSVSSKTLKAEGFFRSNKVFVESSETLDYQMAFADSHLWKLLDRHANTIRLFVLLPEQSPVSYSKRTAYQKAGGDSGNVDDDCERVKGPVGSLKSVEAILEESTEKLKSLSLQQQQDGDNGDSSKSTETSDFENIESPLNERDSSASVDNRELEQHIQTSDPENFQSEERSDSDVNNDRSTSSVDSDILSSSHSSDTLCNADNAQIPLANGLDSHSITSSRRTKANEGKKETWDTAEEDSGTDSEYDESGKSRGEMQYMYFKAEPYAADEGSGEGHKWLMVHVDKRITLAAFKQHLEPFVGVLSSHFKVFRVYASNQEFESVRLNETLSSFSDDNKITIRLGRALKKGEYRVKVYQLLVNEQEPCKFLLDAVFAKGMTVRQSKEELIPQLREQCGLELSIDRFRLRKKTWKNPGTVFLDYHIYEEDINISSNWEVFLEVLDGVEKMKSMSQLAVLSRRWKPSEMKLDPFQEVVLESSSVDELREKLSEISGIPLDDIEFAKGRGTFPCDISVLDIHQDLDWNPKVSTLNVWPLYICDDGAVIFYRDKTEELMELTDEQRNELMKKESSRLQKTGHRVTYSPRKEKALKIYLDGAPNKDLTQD
Summary of the method: as §1

USP48 = biological target: T3, USP48 (UniProt Q86UV5)
T3 sequence (whole entry): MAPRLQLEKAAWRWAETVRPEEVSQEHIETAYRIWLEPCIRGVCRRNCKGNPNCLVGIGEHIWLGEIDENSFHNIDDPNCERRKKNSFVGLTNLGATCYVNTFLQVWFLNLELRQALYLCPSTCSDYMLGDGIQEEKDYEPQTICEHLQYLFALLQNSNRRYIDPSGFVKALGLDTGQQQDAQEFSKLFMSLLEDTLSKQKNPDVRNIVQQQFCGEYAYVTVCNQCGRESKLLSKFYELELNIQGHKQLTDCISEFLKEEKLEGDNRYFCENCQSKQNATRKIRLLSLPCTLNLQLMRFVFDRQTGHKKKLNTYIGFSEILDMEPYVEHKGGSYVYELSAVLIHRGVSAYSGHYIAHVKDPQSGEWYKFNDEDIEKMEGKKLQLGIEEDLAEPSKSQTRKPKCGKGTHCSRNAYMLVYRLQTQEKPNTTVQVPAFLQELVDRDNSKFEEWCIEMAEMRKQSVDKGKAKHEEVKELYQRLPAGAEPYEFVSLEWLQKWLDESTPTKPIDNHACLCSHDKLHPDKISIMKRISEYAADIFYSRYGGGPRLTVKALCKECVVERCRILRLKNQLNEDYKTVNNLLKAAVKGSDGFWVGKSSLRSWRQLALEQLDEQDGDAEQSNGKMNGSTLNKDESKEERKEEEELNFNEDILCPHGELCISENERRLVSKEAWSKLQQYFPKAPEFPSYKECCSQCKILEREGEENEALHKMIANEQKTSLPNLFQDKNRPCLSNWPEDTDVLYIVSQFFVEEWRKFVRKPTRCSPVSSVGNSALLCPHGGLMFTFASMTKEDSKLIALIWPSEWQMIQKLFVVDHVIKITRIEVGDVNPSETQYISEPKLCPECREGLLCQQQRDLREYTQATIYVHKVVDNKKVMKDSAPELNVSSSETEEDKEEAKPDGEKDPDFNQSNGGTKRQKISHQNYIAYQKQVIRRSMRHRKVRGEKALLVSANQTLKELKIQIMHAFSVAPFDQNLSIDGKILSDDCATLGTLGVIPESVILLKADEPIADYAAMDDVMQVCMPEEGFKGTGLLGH
Summary of the method: as §1

USP5 = biological target: T4, USP5 (UniProt P45974)
T4 sequence (whole entry): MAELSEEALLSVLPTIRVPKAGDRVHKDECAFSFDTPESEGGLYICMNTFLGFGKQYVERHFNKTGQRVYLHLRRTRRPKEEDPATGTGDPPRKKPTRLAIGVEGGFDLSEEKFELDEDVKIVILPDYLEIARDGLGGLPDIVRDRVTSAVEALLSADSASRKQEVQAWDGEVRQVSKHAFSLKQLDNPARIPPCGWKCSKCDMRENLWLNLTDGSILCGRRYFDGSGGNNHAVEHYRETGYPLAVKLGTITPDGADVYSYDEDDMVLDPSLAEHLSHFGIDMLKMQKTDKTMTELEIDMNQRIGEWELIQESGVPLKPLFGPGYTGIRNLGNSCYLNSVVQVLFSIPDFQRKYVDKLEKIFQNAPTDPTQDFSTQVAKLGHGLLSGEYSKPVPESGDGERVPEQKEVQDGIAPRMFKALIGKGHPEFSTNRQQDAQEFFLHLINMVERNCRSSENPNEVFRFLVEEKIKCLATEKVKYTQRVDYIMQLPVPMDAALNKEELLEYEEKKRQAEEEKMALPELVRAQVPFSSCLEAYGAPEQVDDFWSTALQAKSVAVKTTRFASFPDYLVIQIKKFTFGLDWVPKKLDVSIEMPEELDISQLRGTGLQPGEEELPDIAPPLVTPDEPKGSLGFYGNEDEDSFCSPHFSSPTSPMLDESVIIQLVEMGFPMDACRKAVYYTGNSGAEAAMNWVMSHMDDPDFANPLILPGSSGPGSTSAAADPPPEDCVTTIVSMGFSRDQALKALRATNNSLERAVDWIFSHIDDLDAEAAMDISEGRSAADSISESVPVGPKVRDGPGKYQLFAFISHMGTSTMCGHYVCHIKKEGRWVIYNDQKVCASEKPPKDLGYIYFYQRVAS
Summary of the method: as §1

USP54 = USP54 (UniProt Q70EL1)
Summary of the method: as §1

USP7 = USP7 (UniProt Q93009)
Summary of the method: as §1

USP8 = biological target: T5, USP8 (UniProt P40818)
T5 sequence (whole entry): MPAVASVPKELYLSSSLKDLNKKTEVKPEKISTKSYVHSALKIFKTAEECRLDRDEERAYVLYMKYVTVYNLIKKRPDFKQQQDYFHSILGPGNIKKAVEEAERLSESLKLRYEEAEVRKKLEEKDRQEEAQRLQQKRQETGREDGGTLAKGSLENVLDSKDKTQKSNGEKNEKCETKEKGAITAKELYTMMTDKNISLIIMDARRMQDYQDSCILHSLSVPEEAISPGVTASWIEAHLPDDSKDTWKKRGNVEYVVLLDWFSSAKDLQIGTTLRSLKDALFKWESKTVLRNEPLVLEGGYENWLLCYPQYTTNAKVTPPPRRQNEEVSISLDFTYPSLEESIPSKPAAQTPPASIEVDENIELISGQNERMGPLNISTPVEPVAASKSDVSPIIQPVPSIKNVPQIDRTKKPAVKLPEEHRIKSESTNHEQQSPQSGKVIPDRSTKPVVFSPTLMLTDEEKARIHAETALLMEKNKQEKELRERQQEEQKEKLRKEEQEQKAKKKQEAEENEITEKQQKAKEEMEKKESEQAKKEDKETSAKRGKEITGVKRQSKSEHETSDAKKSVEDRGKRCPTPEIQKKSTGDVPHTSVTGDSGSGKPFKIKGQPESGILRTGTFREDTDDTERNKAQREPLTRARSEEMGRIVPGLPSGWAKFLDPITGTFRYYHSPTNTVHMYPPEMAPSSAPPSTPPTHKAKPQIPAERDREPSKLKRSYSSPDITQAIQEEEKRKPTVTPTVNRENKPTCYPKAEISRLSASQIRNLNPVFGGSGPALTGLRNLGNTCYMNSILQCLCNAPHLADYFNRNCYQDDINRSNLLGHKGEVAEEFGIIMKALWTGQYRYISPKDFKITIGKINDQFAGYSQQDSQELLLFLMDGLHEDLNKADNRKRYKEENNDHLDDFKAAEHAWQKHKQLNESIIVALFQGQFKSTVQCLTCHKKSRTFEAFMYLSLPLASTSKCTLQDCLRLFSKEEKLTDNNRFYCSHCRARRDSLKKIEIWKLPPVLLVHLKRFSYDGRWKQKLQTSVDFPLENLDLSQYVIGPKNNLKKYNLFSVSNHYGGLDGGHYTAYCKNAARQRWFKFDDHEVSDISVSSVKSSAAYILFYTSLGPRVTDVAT
Summary of the method: as §1

USP9X = USP9X (UniProt Q93008)
Summary of the method: as §1

UniProt O00487 = biological target: UniProt O00487
Summary of the method: as §1

Measured: log2 ratio of Biotin-Ahx-Ub-VS probe labelling

Chain of USP54 (Q70EL1 whole entry): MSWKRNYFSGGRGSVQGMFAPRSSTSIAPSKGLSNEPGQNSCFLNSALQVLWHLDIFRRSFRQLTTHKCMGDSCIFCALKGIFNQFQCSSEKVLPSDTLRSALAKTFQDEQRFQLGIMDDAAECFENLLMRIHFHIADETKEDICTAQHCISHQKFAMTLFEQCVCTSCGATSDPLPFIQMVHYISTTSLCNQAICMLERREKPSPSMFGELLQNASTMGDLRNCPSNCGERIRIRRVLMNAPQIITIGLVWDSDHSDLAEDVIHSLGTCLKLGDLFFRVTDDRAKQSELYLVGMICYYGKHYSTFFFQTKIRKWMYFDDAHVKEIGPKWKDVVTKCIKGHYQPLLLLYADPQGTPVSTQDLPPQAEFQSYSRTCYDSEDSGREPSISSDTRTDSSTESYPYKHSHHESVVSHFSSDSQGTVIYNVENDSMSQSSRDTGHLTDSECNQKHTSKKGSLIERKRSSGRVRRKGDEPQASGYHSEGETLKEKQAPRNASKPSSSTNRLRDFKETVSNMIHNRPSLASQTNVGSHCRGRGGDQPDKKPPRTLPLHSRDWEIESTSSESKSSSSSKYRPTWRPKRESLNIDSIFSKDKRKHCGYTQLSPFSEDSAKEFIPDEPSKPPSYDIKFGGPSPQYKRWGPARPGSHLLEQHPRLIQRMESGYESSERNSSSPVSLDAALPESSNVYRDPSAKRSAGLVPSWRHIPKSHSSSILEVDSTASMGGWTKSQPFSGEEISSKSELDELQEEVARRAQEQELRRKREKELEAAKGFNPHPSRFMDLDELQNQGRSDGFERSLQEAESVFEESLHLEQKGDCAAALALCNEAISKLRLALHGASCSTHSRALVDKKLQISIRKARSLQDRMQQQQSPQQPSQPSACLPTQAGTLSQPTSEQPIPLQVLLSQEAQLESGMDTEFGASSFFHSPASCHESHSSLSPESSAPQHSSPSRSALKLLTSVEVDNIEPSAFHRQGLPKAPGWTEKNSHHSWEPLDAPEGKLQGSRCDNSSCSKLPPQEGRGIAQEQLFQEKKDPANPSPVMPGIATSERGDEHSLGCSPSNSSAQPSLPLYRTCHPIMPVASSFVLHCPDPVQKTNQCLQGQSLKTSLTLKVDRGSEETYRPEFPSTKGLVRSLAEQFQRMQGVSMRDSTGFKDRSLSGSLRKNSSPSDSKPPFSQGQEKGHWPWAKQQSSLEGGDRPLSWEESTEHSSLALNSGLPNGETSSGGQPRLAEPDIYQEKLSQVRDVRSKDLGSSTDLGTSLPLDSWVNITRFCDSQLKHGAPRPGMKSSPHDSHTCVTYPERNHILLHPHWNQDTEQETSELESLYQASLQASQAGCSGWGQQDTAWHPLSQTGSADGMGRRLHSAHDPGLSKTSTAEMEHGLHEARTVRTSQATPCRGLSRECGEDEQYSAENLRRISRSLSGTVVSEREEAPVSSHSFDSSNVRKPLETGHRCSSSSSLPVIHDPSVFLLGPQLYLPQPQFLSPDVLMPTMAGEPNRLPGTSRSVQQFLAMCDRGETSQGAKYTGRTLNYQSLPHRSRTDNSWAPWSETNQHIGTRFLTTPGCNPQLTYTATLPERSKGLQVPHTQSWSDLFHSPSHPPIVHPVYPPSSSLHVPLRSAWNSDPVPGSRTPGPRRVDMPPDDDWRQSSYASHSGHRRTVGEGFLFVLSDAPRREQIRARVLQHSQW
Chain of USP46 (P62068 whole entry): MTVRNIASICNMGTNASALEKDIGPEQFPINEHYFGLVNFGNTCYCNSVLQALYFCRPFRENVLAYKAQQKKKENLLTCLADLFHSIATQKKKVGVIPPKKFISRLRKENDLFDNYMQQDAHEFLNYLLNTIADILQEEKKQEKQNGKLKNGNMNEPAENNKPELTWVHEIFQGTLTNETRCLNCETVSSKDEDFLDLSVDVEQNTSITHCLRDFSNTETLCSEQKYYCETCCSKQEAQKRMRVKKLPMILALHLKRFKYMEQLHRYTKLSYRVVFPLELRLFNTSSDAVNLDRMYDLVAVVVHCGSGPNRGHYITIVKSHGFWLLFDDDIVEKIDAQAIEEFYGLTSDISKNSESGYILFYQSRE
Chain of USP9X (Q93008 whole entry): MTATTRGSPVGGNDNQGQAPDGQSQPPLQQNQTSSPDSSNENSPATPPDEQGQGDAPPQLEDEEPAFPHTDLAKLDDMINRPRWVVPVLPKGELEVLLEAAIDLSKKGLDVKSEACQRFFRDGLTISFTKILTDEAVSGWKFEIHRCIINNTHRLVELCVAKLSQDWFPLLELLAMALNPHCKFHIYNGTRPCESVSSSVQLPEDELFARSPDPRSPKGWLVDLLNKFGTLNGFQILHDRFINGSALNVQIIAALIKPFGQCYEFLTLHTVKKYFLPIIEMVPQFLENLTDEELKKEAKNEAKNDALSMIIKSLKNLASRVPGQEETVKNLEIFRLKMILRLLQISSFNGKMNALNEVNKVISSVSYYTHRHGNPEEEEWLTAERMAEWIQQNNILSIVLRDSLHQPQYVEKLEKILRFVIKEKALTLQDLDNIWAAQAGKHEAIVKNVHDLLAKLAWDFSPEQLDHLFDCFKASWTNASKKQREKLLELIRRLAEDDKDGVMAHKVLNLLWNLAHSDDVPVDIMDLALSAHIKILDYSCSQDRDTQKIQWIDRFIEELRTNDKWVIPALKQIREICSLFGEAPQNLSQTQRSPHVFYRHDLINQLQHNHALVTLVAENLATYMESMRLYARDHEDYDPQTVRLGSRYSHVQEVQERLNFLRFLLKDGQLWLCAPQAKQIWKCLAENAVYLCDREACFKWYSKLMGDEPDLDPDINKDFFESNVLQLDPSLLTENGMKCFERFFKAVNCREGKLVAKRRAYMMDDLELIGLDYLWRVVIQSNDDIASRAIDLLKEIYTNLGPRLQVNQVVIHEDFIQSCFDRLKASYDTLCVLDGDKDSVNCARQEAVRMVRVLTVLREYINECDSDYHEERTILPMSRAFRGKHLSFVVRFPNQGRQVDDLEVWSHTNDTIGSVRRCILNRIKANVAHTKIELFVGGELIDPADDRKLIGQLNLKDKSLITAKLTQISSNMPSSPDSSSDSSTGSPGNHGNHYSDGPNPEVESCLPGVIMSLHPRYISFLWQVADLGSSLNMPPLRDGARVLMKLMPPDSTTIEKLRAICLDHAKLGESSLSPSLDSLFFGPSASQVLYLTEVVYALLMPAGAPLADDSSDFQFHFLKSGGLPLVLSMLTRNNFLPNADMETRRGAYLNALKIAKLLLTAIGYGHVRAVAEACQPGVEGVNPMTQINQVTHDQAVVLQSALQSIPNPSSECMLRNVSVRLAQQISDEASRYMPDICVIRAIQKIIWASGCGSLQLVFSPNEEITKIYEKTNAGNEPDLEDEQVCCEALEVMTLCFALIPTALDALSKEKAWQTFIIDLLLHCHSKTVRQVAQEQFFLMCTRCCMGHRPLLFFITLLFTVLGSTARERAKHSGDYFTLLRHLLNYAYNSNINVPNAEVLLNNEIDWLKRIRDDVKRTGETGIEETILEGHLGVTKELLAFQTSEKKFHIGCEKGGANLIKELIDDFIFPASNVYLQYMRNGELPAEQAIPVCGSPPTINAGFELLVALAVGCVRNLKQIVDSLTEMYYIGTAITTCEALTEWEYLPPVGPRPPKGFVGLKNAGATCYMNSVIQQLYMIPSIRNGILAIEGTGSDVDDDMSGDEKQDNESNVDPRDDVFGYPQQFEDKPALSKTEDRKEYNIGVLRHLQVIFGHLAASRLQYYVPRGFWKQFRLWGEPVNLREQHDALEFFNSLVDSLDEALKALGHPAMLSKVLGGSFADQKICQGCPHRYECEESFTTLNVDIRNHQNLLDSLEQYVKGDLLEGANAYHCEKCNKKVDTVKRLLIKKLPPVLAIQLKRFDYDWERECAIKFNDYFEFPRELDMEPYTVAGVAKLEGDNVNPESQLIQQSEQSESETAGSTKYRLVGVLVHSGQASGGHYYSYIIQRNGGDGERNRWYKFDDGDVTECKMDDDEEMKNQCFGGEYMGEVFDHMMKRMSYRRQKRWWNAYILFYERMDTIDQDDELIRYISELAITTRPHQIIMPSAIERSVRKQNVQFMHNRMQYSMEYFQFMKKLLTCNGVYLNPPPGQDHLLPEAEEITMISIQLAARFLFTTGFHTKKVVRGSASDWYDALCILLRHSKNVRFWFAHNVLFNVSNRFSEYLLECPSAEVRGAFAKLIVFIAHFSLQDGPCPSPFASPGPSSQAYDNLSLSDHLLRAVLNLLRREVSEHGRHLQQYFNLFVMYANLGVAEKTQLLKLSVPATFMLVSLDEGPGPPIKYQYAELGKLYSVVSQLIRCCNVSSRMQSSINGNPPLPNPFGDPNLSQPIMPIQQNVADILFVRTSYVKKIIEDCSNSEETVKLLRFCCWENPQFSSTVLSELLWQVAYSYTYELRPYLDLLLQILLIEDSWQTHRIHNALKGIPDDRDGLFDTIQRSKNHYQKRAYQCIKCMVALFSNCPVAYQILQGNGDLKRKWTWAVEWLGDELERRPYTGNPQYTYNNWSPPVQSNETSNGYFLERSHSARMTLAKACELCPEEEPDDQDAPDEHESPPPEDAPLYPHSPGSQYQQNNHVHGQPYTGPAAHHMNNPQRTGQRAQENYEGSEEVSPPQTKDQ
Chain of UniProt O00487 (O00487 whole entry): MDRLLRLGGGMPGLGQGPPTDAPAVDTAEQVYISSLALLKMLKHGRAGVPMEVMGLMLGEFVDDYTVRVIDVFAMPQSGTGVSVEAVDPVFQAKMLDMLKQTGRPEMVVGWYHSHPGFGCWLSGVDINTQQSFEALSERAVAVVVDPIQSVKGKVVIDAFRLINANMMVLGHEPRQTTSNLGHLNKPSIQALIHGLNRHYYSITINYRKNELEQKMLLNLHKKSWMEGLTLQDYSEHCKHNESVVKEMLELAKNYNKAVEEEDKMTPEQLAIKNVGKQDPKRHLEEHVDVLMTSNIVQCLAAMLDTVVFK

Cc1c(C#N)c(NC(=O)CCl)n(Cc2ccco2)c1C
inactive: USP42 0.0887 | USP46 -0.16 | USP47 -0.217 | USP48 -0.398 | USP5 -0.329 | USP54 -0.38 | USP7 -0.563 | USP8 -0.000142 | USP9X -0.241 | UniProt O00487 -0.177
